The panel holds about 83,000 compounds, 20% with a hit somewhere; the sample as a whole holds those more often.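 Plates (96-well) were seeded with cells, treated with compound at one concentration, and incubated for 48 hours before percent growth was determined.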 A number with no mark means an inactive call. The source made the active and inactive calls. How the source made its calls: active means growth percent below 10; inactive means the rest.
Assays:
Test in all cases: NCI-60 one-dose screen, 48 h (100 = growth as untreated, 0 = no growth, -100 = all killed)
[1] = system: DU-145 prostate; conditions: 10 µM unless noted
[2] = system: K-562 leukemia; conditions: 10 µM unless noted
[3] = system: MALME-3M melanoma; conditions: 10 µM unless noted
[4] = system: MDA-MB-231 breast; conditions: 10 µM unless noted
[5] = system: RXF 393 renal; conditions: 10 µM unless noted
[6] = system: SF-268 CNS; conditions: 10 µM unless noted
[7] = system: SF-295 CNS; conditions: 10 µM unless noted
[8] = system: SF-539 CNS; conditions: 10 µM unless noted
[9] = system: UACC-257 melanoma; conditions: 10 µM
[10] = system: M14 melanoma; conditions: 10 µM unless noted
[11] = system: HCT-15 colon; conditions: 10 µM unless noted
[12] = system: HT29 colon; conditions: 10 µM unless noted
[13] = system: SNB-75 CNS; conditions: 10 µM unless noted
[14] = system: SNB-19 CNS; conditions: 10 µM unless noted
[15] = system: U251 CNS; conditions: 10 µM unless noted
[16] = system: PC-3 prostate; conditions: 10 µM unless noted
[17] = system: SK-MEL-5 melanoma; conditions: 10 µM unless noted
[18] = system: UACC-62 melanoma; conditions: 10 µM unless noted
[19] = system: LOX IMVI melanoma; conditions: 10 µM unless noted
[20] = system: SK-MEL-28 melanoma; conditions: 10 µM unless noted

Structure (SMILES)	growth [1]	growth [2]	growth [3]	growth [4]	growth [5]	growth [6]	growth [7]	growth [8]	growth [9]	growth [10]	growth [11]	growth [12]	growth [13]	growth [14]	growth [15]	growth [16]	growth [17]	growth [18]	growth [19]	growth [20]
CCOC(=O)c1c(Nc2ccccc2)nn2c(-c3ccc(Br)cc3)ccnc12	77.8%	78.9%	75%	70.4%	-12.3% (active)	68.7%	77.2%	63.8%	103%	88.6%	66.4%	76.7%	65.2%	56.8%	66.3%	80.9%	81.2%	79.3%	56.4%	78.3%
CN1CCN(Cc2ccc(NC(=O)c3cncc(C#Cc4cnc5ccc(O[C@H]6CCOC6)nn45)c3)cc2C(F)(F)F)CC1	-78.9% (active)	0.583% (active)	-87.5% (active)	-59.7% (active)	-76.9% (active)	-63.8% (active)	-81.8% (active)	-92% (active)	-52% (active)	-87.2% (active)	-49.3% (active)	-67.8% (active)	-95.9% (active)	-69.2% (active)	-85.4% (active)	-9.05% (active)	-95.2% (active)	-45.3% (active)	-88.1% (active)	-80.3% (active)
COc1cc(NC2=C(Cl)C(=O)c3nc(C)ccc3C2=O)cc(OC)c1	-93% (active)	4.73% (active)	-89.4% (active)	-28.6% (active)	-97.2% (active)	37%	51.6%	-30.9% (active)	-92% (active)	-96% (active)	-66.2% (active)	24.9%	-4.09% (active)	30.4%	36.8%	28%	-74.9% (active)	-43.6% (active)	-82.6% (active)	-73.1% (active)
COc1cc(C(=O)C[n+]2ccc3ccccc3c2)cc(OC)c1OC	105%	91.7%	91.5%	93.3%	101%	100%	100%	100%	103%	98.1%	98%	95.2%	90%	93.5%	98.3%	88.8%	99.8%	91.4%	97.4%	106%
CC(=O)Nc1ccc(NC(=O)Nc2cccc(-c3nc(-c4ccc(NC(=O)c5cccs5)cc4Cl)no3)c2)cc1C(F)(F)F	-15.4% (active)	1.01% (active)	-84.3% (active)	-60.6% (active)	-85% (active)	-38.8% (active)	-62.9% (active)	-87.5% (active)	-58.4% (active)	-59.2% (active)	20.2%	-36.4% (active)	-73.2% (active)	-33.7% (active)	-57.4% (active)	-64.5% (active)	-77.8% (active)	-82.4% (active)	-88% (active)	-90.1% (active)
O=C(N/N=C\c1ccc(Cl)cc1)c1ccc2nc(-c3ccc(Br)cc3)[nH]c2c1	-1.02% (active)	2.78% (active)	-59% (active)	18.2%	-46.6% (active)	11.9%	-37.8% (active)	-5.56% (active)	3.89% (active)	-45.6% (active)	-25.2% (active)	-52% (active)	49.9%	5.18% (active)	-70.6% (active)	-23.7% (active)	22.2%	8.2% (active)	-80.5% (active)	-14.7% (active)
O=S(=O)(Nc1ccc(-c2nc(-c3cccc(O)c3)c(-c3ccnc(Br)c3)[nH]2)cc1)c1ccccc1	54.6%	2.08% (active)	39.8%	23%	-16.3% (active)	37.1%	10.4%	44.4%	44.5%	26.1%	13.3%	31.8%	5.4% (active)	30.2%	30.3%	9.21% (active)	-26.4% (active)	16.4%	-25% (active)	33.1%
O=C(COc1cccc2cccnc12)Nc1ccc(C(=O)/C=C/c2ccc(Cl)cc2)cc1	88.7%	47.4%	108%	93.4%	92.5%	93.7%	91.6%	93.5%	99.8%	99.5%	70%	86.5%	96%	87.2%	92.2%	89.2%	83.7%	72.6%	47.5%	101%
O=C(NNc1nc2cc(F)c(F)cc2n2cccc12)c1cccnn1	24.3%	13.3%	17.8%	32.4%	40.1%	14%	8.56% (active)	0.368% (active)	5.44% (active)	11.2%	29.1%	29.5%	33.7%	22.6%	14.8%	33.7%	-36.8% (active)	10.5%	3.83% (active)	27.3%
CC(=O)Oc1ccc(CCN2C(=O)CSC2=S)cc1	11%	57.2%	83.2%	64.4%	69.8%	92.1%	103%	85.2%	95.9%	85.7%	62.3%	107%	103%	94.9%	104%	78.2%	86%	85.7%	41.6%	90.6%
COc1ccc(/C=N/Nc2nc(Nc3ccccc3)nc(Nc3ccc(S(N)(=O)=O)cc3)n2)cc1	65.3%	49.4%	81.3%	67.2%	22.9%	90.9%	70.4%	48%	96.4%	74.9%	68.2%	55.3%	81.9%	86.3%	66.8%	75.8%	74.6%	87%	52.5%	78.5%
CC1(COc2ccc3ncc(C#Cc4cncc(C(=O)Nc5cc(C(C)(C)C)on5)c4)n3n2)COC1	53.5%	16.2%	30.2%	30.7%	-2.4% (active)	53.9%	22.6%	20.2%	79.9%	28.7%	26%	101%	12.8%	60.9%	29%	43.4%	7.95% (active)	29.6%	11%	51.4%
O=C(NNc1nc2cc(F)cc(F)c2n2cccc12)c1ccncn1	18.7%	8.02% (active)	28.3%	32.2%	18.8%	12.5%	15.1%	7.47% (active)	5.21% (active)	4.27% (active)	25.3%	23.8%	19.3%	21.9%	9.14% (active)	33.6%	-4.3% (active)	3.64% (active)	6.37% (active)	22.9%
CCC(=O)Nc1cc(Nc2cc(NC3CC3)n3ncc(C#N)c3n2)ccc1C	44.7%	22.9%	30.8%	19.5%	-8.35% (active)	35%	21.7%	21.8%	34.2%	14.9%	13%	25.8%	-9.89% (active)	25.9%	19.5%	19.7%	15.2%	18.9%	21.1%	46.3%

— PubChem BioAssay (NCI)
